We go through 8 molecules from PubChem BioAssay (NCATS).

Where “and” joins values, the source holds several entries; their conditions need not be identical. Identical values can stand only once. A number with no mark means an inactive call. Inconclusive results are not listed. Calls of active or inactive are those of the source. Unless noted, calls follow the shape of the dose curve; as a rule, active = well fitted curve in the direction sought with a large enough effect; inconclusive = small, poorly fitted or top-dose-only effect, or another doubt; inactive = no such curve, though single readings can be large; an effect the other way counts as inactive or inconclusive.

Assay [1] is described as follows: Cell Viability - Hek293 (AID 427;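 active = compounds whose dose-response curve shows a full or clear partial loss of cell viability, called from curve shape rather than a numeric limit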;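 also: potency is read from the fitted curve at half-maximal effect; cells exposed to compound for 40 hours at 37 °C before reading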). The conditions noted are these: qHTS. An outline of the steps: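 qHTS, human embryonic kidney (adenovirus-transformed) cells; 40 hr cpd, 37 °C; CellTiter-Glo ATP luminescence. Norm: DMSO = 0, 100 uM tamoxifen = 100% inhibition. Hill-fit AC50.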
The nature of assay [2]: Cell Viability - HepG2 (AID 433; calls by dose curve;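 also: potency is read from the fitted curve at half-maximal effect; cells exposed to compound for 40 hours; potency for ATP loss meaning cytotoxicity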). The conditions noted are these: qHTS. An outline of the steps: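 ATP luminescence (CellTiter-Glo) after 40 h compound exposure, 37 °C, HepG2, 1500 cells/well, complete medium. Normalized: DMSO = basal, 100 uM tamoxifen = 100% inhibition. AC50 via standard Hill equation.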
(Quantitative high-throughput screening tests each substance at several concentrations.)

The nature of assay [3]: Cell Viability - Mesenchymal (AID 546).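 Also: cells exposed to compound for 40 hours before reading.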 Also: potency is read from the fitted curve at half-maximal effect. The conditions noted are these: mesenchymal cells viability, qHTS; activity change, negative = cytotoxicity: at 91.7 µM (top of the series). An outline of the steps:
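Human kidney mesenchymal cells from normal renal glomeruli, 1000 cells/well, rested 5 hr at 37 °C, then treated 40 hr at 37 °C in complete medium. Cellular ATP read by CellTiter-Glo luminescence; AC50 from Hill-equation fits.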

Assay [4] in a line: Cellular Toxicity (caspase-3) Jurkat (AID 655).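 Also: cells exposed to compound for 16 h at 37 °C before reading.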 The settings on record: Jurkat caspase-3 activation, luminescence; caspase-3 activation: at 92.2 µM (top of the series), DMSO = 0%, tamoxifen = 100%. An outline of the steps:
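Luminescent caspase-3/7 readout (aminoluciferin substrate cleavage) in human T-cell leukemia Jurkat cells after 16 hr compound exposure. Concentration-response normalized to DMSO and 100 uM tamoxifen; AC50 by standard Hill equation.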

The nature of assay [5]: Cellular Toxicity (caspase-3) HUV-EC-C (AID 656). The settings on record: HUV-EC-C cells, caspase-3 activation (apoptosis); series mostly up to 92.2 µM. An outline of the steps:
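Luminescent caspase-3/7 activation (aminoluciferin substrate cleavage) in HUV-EC-C cells after 16 hr compound exposure, 37°C. Signal normalized to DMSO basal and 100 uM tamoxifen as 100%; AC50 from concentration-response fitted with the Hill equation.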

A short description of assay [6]: Cellular Toxicity (caspase-3) BJ (AID 658).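 Also: 0% = DMSO basal and 100% = 10 µM staurosporine.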 The settings on record: BJ fibroblasts, luminescence; Potency: caspase-3 activation; series mostly up to 91.7 µM. An outline of the steps: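 BJ human foreskin fibroblasts, 1000 cells/well, treated 16 hours at 37 °C in complete medium; caspase 3/7 activity by Caspase-Glo luminescence after 1 hr at room temperature. Normalized to DMSO and 10 uM staurosporine; AC50 from Hill fits.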

A short description of assay [7]: Cellular Toxicity (caspase-3) Mesangial (AID 660).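 Also: combined caspase 3 and 7 activity read by Caspase-Glo luminescence; cells exposed to compound for 16 h before the caspase read.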 The settings on record: mesangial cells, normalized: DMSO 0%, 100 µM tamoxifen 100%; at 91.7 µM (top of the series). An outline of the steps:
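Human renal glomerular mesangial cells, 1000/well, 5 h at 37 C before 16 h compound treatment. Caspase-Glo 3/7 luminescence after 20 min; normalized to DMSO and 100 uM tamoxifen, AC50 from Hill fit.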

A short description of assay [8]: Cellular Toxicity (caspase-3) SK-N-SH (AID 661). Also: potency is read from the fitted curve at half-maximal effect.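 As to caspase-3 activation: 0% = DMSO basal and 100% = 10 µM staurosporine.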 The settings on record: SK-N-SH caspase-3 activation, qHTS; caspase-3 activation: at 91.7 µM (top of the series), DMSO as zero, staurosporine as full. An outline of the steps: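 Human SK-N-SH neuroblastoma cells, 1500/well, were exposed to compounds for 16 hours at 37 °C. Caspase-Glo 3/7 luminescence was normalized to DMSO (basal) and 10 uM staurosporine (100%), and AC50 came from a Hill fit.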

Assay [9] can be described thus: Cellular Toxicity (caspase-3) Hek293 (AID 664).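 Also: cells exposed to compound for 16 h at 37 °C before readout.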 The conditions noted are these: HEK293 caspase-3 activation, DMSO = 0%, 100 µM tamoxifen = 100%; at 92.2 µM (top of the series). An outline of the steps: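 HEK293 cells in complete medium treated 16 h at 37 °C, then Caspase-Glo 3/7 luminescence read after 20 min at room temperature. Normalized to DMSO and 100 uM tamoxifen; AC50 from Hill fit of concentration-response.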

A short description of assay [10]: MultiTox-Fluor Cytotoxicity Assay - LYMP1-001 - Dead Cells (AID 946). Also: potency is read from the fitted curve at half-maximal effect. The settings on record: LYMP1-001 lymphoblastoid cells, dead-cell protease fluorescence; series mostly up to 92.2 µM. An outline of the steps: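 Seed 2500 LYMP1-001 cells/well, incubate 5 hr at 37 C; add compound, 16 hr at 37 C; add MultiTox-Fluor reagent, 60 min RT; read dead-cell fluorescence Ex/Em=485/520. Normalize to DMSO and 15 uM tetraoctylammonium bromide.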

Assay [11] is described as follows: Cell Viability - LYMP1-003 - Assay at 24 hr (AID 963). Also: potency is read from the fitted curve at half-maximal effect. The conditions noted are these: LYMP1-003 lymphoblastoid cell viability; series mostly up to 92.2 µM. An outline of the steps:
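Human lymphoblastoid LYMP1-003 cells, 2500/well, treated 24 h at 37 C in complete medium. Viability read as intracellular ATP by CellTiter-Glo luminescence after 30 min at room temperature; AC50 from Hill-equation fits of qHTS concentration-response.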

Assay [12] is described as follows: Cell Viability - LYMP1-003 - Assay at 40 hr (AID 964). Also: nearly all actives have a fitted effect of over 60% in size. Also: potency is read from the fitted curve at half-maximal effect. The settings on record: LYMP1-003 lymphoblastoid viability; series mostly up to 92.2 µM. An outline of the steps: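 LYMP1-003 human lymphoblastoid cells, 2500/well, preincubated 5 h at 37 C, then treated with compound for 40 h at 37 C. Intracellular ATP read by CellTiter-Glo luminescence after 30 min at room temperature; AC50 from Hill-equation fits.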

Assay [13] in a line: Cell Viability - LYMP2-003 (AID 965).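 Also: cells exposed to compounds for 24 h before reading; nearly all actives have a fitted effect of over 50% in size.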 Also: potency is read from the fitted curve at half-maximal effect.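 As to activity change, negative = cytotoxicity: 0% = DMSO only and full effect = 92 µM tetraoctylammonium bromide.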 The conditions noted are these: LYMP2-003 lymphoblastoid cell viability; series mostly up to 92.2 µM. An outline of the steps:
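CellTiter-Glo luminescence (cellular ATP) after 24 h compound exposure at 37 C in complete medium; 2500 cells/well, 5 h settling beforehand. Concentration-response fitted to standard Hill equation for AC50. Tetraoctylammonium bromide served as positive control.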

The nature of assay [14]: Cell Viability - LYMP2-009 (AID 968). Also: nearly all actives have a fitted effect of over 55% in size. Also: potency is read from the fitted curve at half-maximal effect. The conditions noted are these: LYMP2-009 lymphoblastoid cell viability; series mostly up to 92.2 µM.
A short description of assay [15]: Cell Viability - LYMP2-017 (AID 972). Also: nearly all actives have a fitted effect of over 55% in size. Also: potency is read from the fitted curve at half-maximal effect. As to activity change, negative = cytotoxicity: % is scaled to controls: 0 for no effect and ±100 for the full control effect. The conditions noted are these: LYMP2-017 lymphoblastoid cell viability; series mostly up to 92.2 µM. An outline of the steps: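 LYMP2-017 human lymphoblastoid cells (2500/well) settled 5 hr at 37 C, then exposed to compound 24 hr at 37 C in complete medium. Viability taken as intracellular ATP by CellTiter-Glo luminescence after 30 min at RT; AC50 from Hill fits.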

The nature of assay [16]: Cell Viability - LYMP2-021 (AID 974).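 Also: compound exposure lasts 24 hours at 37 °C; nearly all actives have a fitted effect of over 55% in size.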 Also: potency is read from the fitted curve at half-maximal effect. As to activity change, negative = cytotoxicity: % is scaled to controls: 0 for no effect and ±100 for the full control effect. The conditions noted are these: LYMP2-021 lymphoblastoid cells viability; series mostly up to 92.2 µM. An outline of the steps: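 Human lymphoblastoid LYMP2-021 cells, 2500/well in complete medium, treated 24 hours at 37 C. Intracellular ATP by CellTiter-Glo luminescence (30 min, RT); AC50 from Hill fits of concentration-response.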

A short description of assay [17]: Cell Viability - LYMP2-007 (AID 979).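 Also: cells exposed to compound for 24 h before reading; nearly all actives have a fitted effect of over 60% in size.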 Also: potency is read from the fitted curve at half-maximal effect.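 As to activity change, negative = cytotoxicity: 0% = DMSO only and the negative end = 92 µM tetraoctylammonium bromide.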 The settings on record: LYMP2-007 lymphoblastoid cell viability; series mostly up to 92.2 µM. An outline of the steps:
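Human lymphoblastoid LYMP2-007 cells (2500/well) preincubated 5 h at 37 C, then treated 24 h at 37 C in complete medium. Viability by CellTiter-Glo ATP luminescence after 30 min at room temperature; AC50 from Hill fits.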

Assay [18] concerns the target Voltage-gated inwardly rectifying potassium channel KCNH2 (Homo sapiens) (UniProt Q12809). Briefly: qHTS Assay for Small Molecule Inhibitors of the Human hERG Channel Activity (AID 588834).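 Also: lower thallium flux fluorescence means stronger hERG block; nearly all actives have a fitted effect of over 50% in size.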 Also: potency is read from the fitted curve at half-maximal effect. The settings on record: U2OS BacMam hERG, FluxOR thallium flux fluorescence; series mostly up to 92.2 µM. An outline of the steps:
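Concentration-response qHTS measuring drop in thallium-sensitive dye signal. U2OS cells carrying BacMam hERG; compound exposure ~10 min, then stimulation buffer and 2 min read at 1 sec intervals.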

Assay [19] is described as follows: qHTS assay for small molecule disruptors of the mitochondrial membrane potential - 5 hr assay (AID 651755; calls by dose curve; also: nearly all actives have a fitted effect of over 40% in size; also: potency is read from the fitted curve at half-maximal effect). The settings on record: JC-1-type ratio dye; series mostly up to 92.2 µM. An outline of the steps:
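HepG2 cells (2,000/well), attached overnight, exposed to compound 5 hr at 37C, then Mito-MPS dye 30 min. Fluorescence read for monomers (490/535 nm) and aggregates (540/590 nm).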

Assay [20] is described as follows: qHTS assay for cell viability of HEK293 cells (AID 743288). Also: nearly all actives have a fitted effect of over 50% in size. Also: potency is read from the fitted curve at half-maximal effect. As to max response: % is scaled to controls: 0 for no effect and ±100 for the full control effect. The conditions noted are these: ATP luminescence (CellTiter-Glo), 18 h; max response: hits give low values. An outline of the steps:
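Environmental chemicals tested in qHTS format against parental HEK293 cells; 18 h treatment, 37 C; read-out ATP luminescence (CellTiter-Glo), 30 min RT development.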

Sequence of Voltage-gated inwardly rectifying potassium channel KCNH2 (Homo sapiens) (Q12809 whole entry, looked up): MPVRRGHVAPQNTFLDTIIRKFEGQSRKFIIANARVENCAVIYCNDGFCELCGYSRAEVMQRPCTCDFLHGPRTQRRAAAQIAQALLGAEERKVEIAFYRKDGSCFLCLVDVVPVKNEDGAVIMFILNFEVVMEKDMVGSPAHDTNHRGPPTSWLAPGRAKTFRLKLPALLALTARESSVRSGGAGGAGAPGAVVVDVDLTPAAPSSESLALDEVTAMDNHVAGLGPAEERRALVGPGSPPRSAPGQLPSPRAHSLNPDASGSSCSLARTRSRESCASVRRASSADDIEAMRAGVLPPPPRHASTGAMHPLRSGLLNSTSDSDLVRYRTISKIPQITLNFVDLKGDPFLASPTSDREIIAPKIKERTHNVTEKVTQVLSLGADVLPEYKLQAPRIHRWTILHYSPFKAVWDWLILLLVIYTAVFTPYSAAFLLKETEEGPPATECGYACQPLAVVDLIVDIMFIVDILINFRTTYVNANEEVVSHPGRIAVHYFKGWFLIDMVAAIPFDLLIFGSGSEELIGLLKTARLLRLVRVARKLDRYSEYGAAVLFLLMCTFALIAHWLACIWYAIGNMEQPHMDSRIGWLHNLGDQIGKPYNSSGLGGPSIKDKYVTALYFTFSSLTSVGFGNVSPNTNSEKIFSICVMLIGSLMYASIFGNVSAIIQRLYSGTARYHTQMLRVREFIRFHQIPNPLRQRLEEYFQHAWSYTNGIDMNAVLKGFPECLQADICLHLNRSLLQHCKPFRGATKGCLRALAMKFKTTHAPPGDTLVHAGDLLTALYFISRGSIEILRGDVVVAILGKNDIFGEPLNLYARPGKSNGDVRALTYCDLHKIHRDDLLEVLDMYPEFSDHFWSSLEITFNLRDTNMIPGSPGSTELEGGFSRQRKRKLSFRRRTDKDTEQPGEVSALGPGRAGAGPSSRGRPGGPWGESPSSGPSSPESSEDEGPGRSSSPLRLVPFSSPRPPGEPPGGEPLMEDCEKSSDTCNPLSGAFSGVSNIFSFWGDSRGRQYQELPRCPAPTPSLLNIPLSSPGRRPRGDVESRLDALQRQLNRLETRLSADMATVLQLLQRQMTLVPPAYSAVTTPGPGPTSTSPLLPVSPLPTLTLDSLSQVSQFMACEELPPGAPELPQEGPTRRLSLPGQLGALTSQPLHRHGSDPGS

As to `C=C(C)c1ccccc1`, the Potency in [1] and in assay [2] was over 92 µM each time. Besides, the Potency entry in [3], in assay [4], in [5], in assay [6], in assay [10] and in [11] was “inactive” each time. Besides, the Potency result in assay [12], in assay [13], in [14], in assay [15], in [16] and in [17] was “inactive” each time. In addition, the Potency result in assay [18] and in assay [19] was “inactive” each time. In addition, the caspase-3 activation in assay [7] is 0.545%; in assay [8], 0.438%; in assay [9], 0.697%. Besides, the max response in [20] was 1.22%.
In the case of `C=CC(=O)OCCOCCOC(=O)C=C`, the Potency was 27 µM (active) in assay [1]; 50.1 µM (active) in assay [10]; 31.6 µM (active) in assay [11]; 25.1 µM (active) in [12]; 12.6 µM (active) in [13]; 20 µM (active) in [14]. Moreover, the Potency in assay [15] was 20 µM (active); in assay [16] it was 15.8 µM (active); in assay [17] it was 25.1 µM (active). Besides, in [3], the activity change, negative = cytotoxicity is -100% (active). Further, the Potency result in [5], in [18] and in assay [19] was “inactive” in each case. The caspase-3 activation in [7] is 0.177%; in [9], 5.92%.
Consider `O=C1OC(O)C(C(Cl)Cl)=C1Cl` (stereo not drawn), for which the Potency result in [5], in [6], in [18] and in assay [19] was “inactive” throughout. For the same molecule, the caspase-3 activation in assay [9] was 0.823%. Further, the Potency in assay [13] was 15.8 µM (active); in assay [14] it was 25.1 µM (active); in [15] it was 25.1 µM (active); in assay [16] it was 20 µM (active); in assay [17], 25.1 µM (active). Besides, in [20], the max response is -27.5%.
`Oc1ccc2cc(SSc3ccc4cc(O)ccc4c3)ccc2c1`: the Potency in [1] was 46.2 µM (active); in assay [2], over 92 µM; in assay [11], 50.1 µM (active); in assay [12], 50.1 µM (active); in assay [14], 50.1 µM (active); in assay [15], 50.1 µM (active). Besides, the Potency in [17] was 39.8 µM (active); in assay [18], 44.7 µM (active); in assay [19], 42.2 µM (active). Further, the Potency entry in [4], in [5], in assay [6] and in assay [10] was “inactive” in each case. Moreover, the caspase-3 activation in assay [7] is -1.21%; in assay [8] it was 10.2%; in [9] it was 15.1%. Besides, the max response in assay [20] is -14.6%.
`C/C=C1\C(=O)C[C@H]2[C@@H]3CCC4=CC(=O)CC[C@]4(C)[C@H]3CC[C@]12C`: the Potency was over 92 µM in assay [2], 50.1 µM (active) in assay [10] and 35.5 µM (active) in [18]. Besides, the Potency result in assay [3], in assay [4], in assay [5], in [6], in assay [11] and in assay [13] was “inactive” throughout. Also, the Potency entry in [14], in assay [16], in assay [17] and in [19] was “inactive” each time. In addition, the caspase-3 activation in assay [7] was 1.02%; in assay [8] it was 1.31%.
For the molecule `c1cc(OCC2CO2)cc(OCC2CO2)c1` (stereo not drawn), the Potency was 32.9 µM (active) in assay [1] and 12.6 µM (active) in [8]. The caspase-3 activation in assay [9] was 8.84%. The Potency entry in assay [11], in assay [12], in assay [18] and in assay [19] was “inactive” in each case. Moreover, the max response in [20] is -14.2%.
For `CC(=O)Nc1ccc(C(=O)CCl)cc1`, the Potency in [1] was 37.9 µM (active); in assay [2] it was 40.3 µM (active); in assay [3], 12.6 µM (active); in [10], 25.1 µM (active); in assay [11], 39.8 µM (active); in [12], 39.8 µM (active). Besides, the Potency in assay [13] is 6.31 µM (active); in assay [14], 6.31 µM (active); in assay [15], 5.01 µM (active); in [16], 5.01 µM (active); in [17], 6.31 µM (active); in assay [20], 22.4 µM (active) and 25.1 µM (active). In addition, the Potency result in assay [4], in assay [5], in assay [6] and in assay [19] was “inactive” in each case. Besides, the results for the caspase-3 activation in [7] and in assay [8] were -4.19% and -5.98%, respectively.
For the molecule `O=C=Nc1ccc(Cc2ccc(N=C=O)cc2)cc1`, the Potency in [1] and in assay [2] was over 92 µM in each case. In addition, the Potency result in assay [3], in assay [4], in assay [5], in assay [6], in assay [10] and in [11] was “inactive” each time. Further, the Potency entry in [12], in [13], in assay [14], in assay [15], in assay [16] and in [17] was “inactive” in each case. The Potency result in assay [19] is “inactive”. Further, the caspase-3 activation in [7] was -0.349%; in assay [8], 0.0206%; in [9] it was -1.82%. In assay [20], the max response was 9.46% and -11.9%.
